Source: PubChem BioAssay
Shown is part of a subset that was picked to be rich in hits.
Dicer processing = inhibitors of Dicer pre-microRNA processing, primary screen, biochemical, cat-ELCCA, chemiluminescence. Endoribonuclease Dicer (Homo sapiens), Q9UPY3. cat-ELCCA pre-miR-21 Dicer processing; hits give high values. z-score at 25 µM. 6% of 47,000 active; in the data active = z-score above about 3, passing the limit was not always enough;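 note: plate controls were vehicle for no effect and no enzyme for full effect; higher signal means more uncleaved substrate so more Dicer inhibition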
Starred values were filed as active, the others as inactive.

SMILES | Dicer processing
CCCCn1c(NCc2ccccn2)nc2ccccc21 | 1.2
CC1=C(C(=O)OCCc2ccccc2)C(c2ccc(C)cc2)C2=C(CCCC2=O)N1 (stereo not given) | 0.5
CC(=O)NNC(=O)Cc1sc2ccc(Cl)cc2c1C | -4.2
CCC(C)C(NC(=O)OC(C)(C)C)C(=O)NC (stereo not given) | -1.1
Nc1ncnc2c1nc(N/N=C/c1ccc(OC(=O)c3ccco3)cc1)n2[C@H]1O[C@@H](CO)[C@H](O)[C@@H]1O | 1.7
Cn1c(=O)c2c(nc(Cl)n2Cc2cccc(Cl)c2)n(C)c1=O | 0
CCCCCCn1c(=O)c2c(nc(NCc3ccco3)n2C)n(C)c1=O | 1.4
CCOc1cccc(C(c2c[nH]c3ccccc23)c2c[nH]c3ccccc23)c1O | 6.4*
Cc1cc(NC2CCCCC2)n2ncnc2n1 | 0.03
CCOC(=O)c1c(SC)nc2c(Cl)cccc2c1N(C)CCO | -5.7
COc1cc(O)ccc1C1Nc2ccc(C)cc2-c2cc(C)nn21 (stereo not given) | 2.7
Cn1c2c(c(=O)[nH]c1=O)C(c1ccc(Br)cc1)C1=C(N2)c2ccccc2C1=O (stereo not given) | 1.2
CCCCCn1c(Sc2ncc([N+](=O)[O-])s2)n[nH]c1=O | 1
COc1ccc(C2C/C(=N/O)C(C)C(c3ccc(OC)cc3)N2)cc1 (stereo not given) | 1.4
O=C(Nc1nnc(-c2ccc(F)cc2)s1)c1ccc(F)cc1 | 1.1
CCOC(=O)N1CCN(C(=O)c2ccc([N+](=O)[O-])o2)CC1 | 3.5*
COc1ccc(-c2csc(Nc3ccc(C)cn3)n2)cc1OC | 1.1
O=S(=O)(c1ccc(F)cc1)N1CCC(N2CCCC2)CC1 | 2.3
CCOc1cccc(C2c3c(oc4ccccc4c3=O)C(=O)N2c2nc(C)c(C)s2)c1 (stereo not given) | 1.2
Cn1c(=O)c2c(nc(NCCCn3ccnc3)n2Cc2cccc3ccccc23)n(C)c1=O | -0.49
Cn1nc(-c2ccccc2)cc1NC(=O)Nc1ccc(F)cc1 | 3.6*
COc1ccc(S(=O)(=O)Nc2nnc(C(C)C)s2)cc1 | 0.14
COc1ccc(-n2c(C)c([N+](=O)[O-])c3ccc(O)c(CN4CCCCC4)c32)cc1 | 3.5*
CCOC(=O)C(C(=O)OCC)c1c([N+](=O)[O-])c(=O)n(-c2ccccc2)c2ccccc12 | 0.22
O=C(COc1ccc(Cl)cc1)N(Cc1cccs1)C1CCS(=O)(=O)C1 (stereo not given) | 0.47
SMILES | Dicer processing
CSc1ccc(/C=C/c2noc(-c3ccccc3O)n2)cc1 | -1.9
CC1=C(C(=O)OCCc2ccccc2)C(c2ccsc2)C2=C(CCCC2=O)N1 (stereo not given) | 3.8*
COc1ccc(CCN2C(=O)C(Oc3ccccc3)C2c2ccc3c(c2)OCO3)cc1 (stereo not given) | 3.4*
Cc1cc(C2C(=O)c3ccccc3C2=O)nc2ccccc12 | 0.53
CSc1nc(C)c2cc(C)oc2n1 | 4.3*
COC(=O)Cc1nc(Nc2ccccc2)sc1C | -0.11
CC(=O)[C@H]1CC[C@H]2[C@@H]3CCC4=CC(=O)CC[C@]4(C)[C@H]3CC[C@]12C | 1.4
Cc1cc2n(n1)C(c1cc(Br)ccc1O)Nc1c(C)cccc1-2 (stereo not given) | 8.7
COc1ccccc1-c1coc2ccccc2c1=O | 0.12
CCCN(CC#Cc1ccccc1)CCC | -1.9
COc1ccc(OCC(O)CNC(=O)Nc2ccc(F)cc2F)cc1 (stereo not given) | -2.1
CSc1nc(C=Nc2cccc(Cl)c2)c(O)n1Cc1cccc(Cl)c1 | 1.6
Cc1ccc(CSC2=NCC(C)N2)cc1 (stereo not given) | 3.2*
CC(C)(CO)N1C(=O)NC2NC(=O)NC21 (stereo not given) | 1.4
CNc1ncnc(NNC(=O)Nc2cccc(Cl)c2)c1[N+](=O)[O-] | 1.6
CCCCOC(=O)Nc1sc2c(c1C(=O)OCC)CCCC2 | -3.5
CN(NC(=O)CC#N)c1ncc(Cl)cc1C(F)(F)F | 0.44
Cn1c(Oc2ccc(Br)cc2)nc2c1c(=O)n(Cc1ccc(Br)cc1)c(=O)n2C | 1.2
COc1ccc2c(c1)CCC1C2CCC2(C)C(O)CCC12 (stereo not given) | -0.58
CNc1oc(COc2ccc(F)cc2)nc1C#N | 0.88
O=C1CC(c2ccco2)CC2=C1C(c1ccco1)Nc1ccccc1N2 (stereo not given) | 1.2
Clc1ccc(N=Cc2ccn(-c3ccccc3)n2)cc1 | 0.34
Cc1cc2c(F)ccc(C)c2nc1Sc1ccc(Cl)cc1 | -0.18
O=c1[nH]c(SCc2ccc(Cl)cc2Cl)nc2ccccc12 | 3.7*
CSC1=N/C(=C\N(C)C)C(=O)N1CCOc1ccc(Cl)cc1 | 3.3*
SMILES | Dicer processing
Cc1cc(C)c2oc(-c3ccc(NC(=O)c4ccc([N+](=O)[O-])o4)cc3)nc2c1 | 0.69
N/C(=N\S(=O)(=O)c1cc(C(F)(F)F)cc(C(F)(F)F)c1)c1ccccc1 | 0.93
O=C1CSC(=Nc2cc(Cl)cc(Cl)c2)N1Cc1cccs1 | 1
Brc1ccc2c(c1)C1CC(c3ccco3)=NN1C(c1ccccc1)O2 (stereo not given) | 5.7*
O=C(CSc1nc(-c2ccco2)cc(C(F)(F)F)n1)Nc1ccccc1Br | 0.37
NC(=O)c1ccc(-n2nnnc2SCc2ccccc2Br)cc1 | 4*
CC1=C(C#N)C(c2ccc(-c3cccs3)s2)C2=C(CCCC2=O)N1 (stereo not given) | 1.4
Cc1c(/C=C/c2ccnc(SCC(=O)Nc3ccc(C(C)C)cc3)n2)sc2ccccc12 | 1.1
C=CCc1cc(OC)ccc1OCCOCCN1CCC(C)CC1 | 2.2
C=C(C)c1cccc(C(C)(C)NC(=O)NCc2ccc(Cl)cc2)c1 | 0.35
CCOC(=O)Oc1ccc2c(=O)c(Oc3ccccc3Br)coc2c1 | 0.73
COc1ccccc1-c1n[nH]c(=S)o1 | 3.7*
CCn1c(NC(C)c2ccccc2O)nc2ccccc21 (stereo not given) | -0.15
CC(C)(C)NC(=S)N/N=C/c1c(O)ccc2ccccc12 | 0.75
CC(=O)Nc1cc(-c2sc3ccc(Cl)cc3c2C)[nH]n1 | 1.4
CC(C)(C)OC(=O)/C(C#N)=C/c1ccc(Cl)cc1 | 1
O=C1CCCC(O)=C1C=Nc1ccc(Cl)cc1 | 2.2
CCN(CC)CCn1c(NCc2ccncc2)nc2ccccc21 | 2.7
C=CCSc1nc(C)c2cc(C)ccc2n1 | -0.03
Cc1cccn2cc(-c3ccc(NS(=O)(=O)c4ccccc4)cc3)nc12 | 1.5
CCOC(=O)C(NC(=O)c1cccc(Cl)c1)(Nc1ccc(F)c(F)c1)C(F)(F)F (stereo not given) | 0.3
CCOC(=O)c1c(C)oc2ccc(NS(=O)(=O)c3ccc(Cl)cc3)cc12 | 3.6*
CCOC(=O)c1c(N=Cc2ccccc2[N+](=O)[O-])n[nH]c1C | 3.7*
c1ccc2[nH]c(CCc3nc4ccccc4[nH]3)nc2c1 | 0.25
COC(=O)C1=C(C)NC2=C(C(=O)CC(c3ccc(Cl)cc3)C2)C1c1ccc(C)cc1 (stereo not given) | 0.95
COc1cc(C=Nc2ccc(F)cc2F)ccc1OC(=O)/C=C/c1cccs1 | -0.19
S=C1C=C(N2CCCCC2)CC(c2cccs2)S1 (stereo not given) | 4.9*
O=C(c1ccncc1)N(c1ccc2oc(=O)sc2c1)S(=O)(=O)c1ccc(Cl)cc1 | 2.9
CCn1c(C(O)c2ccc(OCc3ccccc3)c(OC)c2)nc2ccccc21 (stereo not given) | -0.14
COC(=O)C1=C(C)O/C(=C2/C=CC=CN2)C(C)=C1 | 3.1*
